Screens from PubChem.
HDAC3 inhib: blocks human histone deacetylase 3. recombinant HDAC3, fluorogenic peptide/trypsin coupled, fluorescence. inhibition, % at 8.3 µM. O15379. hit rate 0.15% among 320,000. AID 2718; in the data active = inhibition above about 26%, passing the limit was not always enough
m5-HT2A agonist: mouse HTR2A agonism via beta-arrestin recruitment; P35363; activation, % at 7.6 µM; AID 624169; hit rate 0.66% among 360,000; CHO-K1 mHTR2A beta-arrestin complementation, luminescence; percent of 30 µM serotonin response;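 active = activation above a run cutoff, the mean activation of all tested compounds plus 3 SD, cut at about 14% in these data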;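 note: 0% = plate median of compound wells and 100% = 30 µM serotonin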
Target sequence (P35363 whole entry, looked up): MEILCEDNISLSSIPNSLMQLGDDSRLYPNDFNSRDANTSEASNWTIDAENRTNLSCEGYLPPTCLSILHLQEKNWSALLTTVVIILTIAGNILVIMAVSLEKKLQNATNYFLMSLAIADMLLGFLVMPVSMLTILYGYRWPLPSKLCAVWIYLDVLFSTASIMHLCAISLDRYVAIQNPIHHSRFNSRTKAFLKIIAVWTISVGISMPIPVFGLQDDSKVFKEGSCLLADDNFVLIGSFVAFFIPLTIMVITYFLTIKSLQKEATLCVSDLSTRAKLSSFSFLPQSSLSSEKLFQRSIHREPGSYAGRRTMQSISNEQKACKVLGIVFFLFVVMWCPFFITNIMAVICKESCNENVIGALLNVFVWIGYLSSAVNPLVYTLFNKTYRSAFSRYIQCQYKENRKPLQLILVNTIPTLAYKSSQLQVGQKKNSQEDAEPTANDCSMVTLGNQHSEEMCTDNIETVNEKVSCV
Fh CTSL1 inh: blocks F. hepatica cathepsin L1 in PFM18AAP counter-screen. recombinant F. hepatica cathepsin L1, Z-Leu-Arg-MCA fluorescence. inhibition, % at 5.96 µM. hit rate 0.49% among 300,000. AID 1906;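 active = inhibition above the mean of all tested compounds plus 3 SD, set per screening campaign, cut at about 17% in these data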;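 note: 0% = plate median of test compound wells and 100% = 1 µM Z-Phe-Ala-diazomethylketone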
LANA-H2A inh: blocks KSHV LANA binding to histone H2A/H2B. hit rate 0.6% among 320,000. cell-free LANA-H2A/H2B peptide, fluorescence polarization. inhibition, % (no concentration beside the values). Q9QR71. AID 2629; in the data active = inhibition mostly above about 10%, no sharp cut-off; inactive = mostly below about 6.7%
MOR ag counter: counter-screen for mouse HTR2A agonists: human mu opioid receptor agonists. U2OS OPRM1 beta-arrestin PathHunter, luminescence; DMSO 0%, DAMGO 9.3 µM 100%. activation, % at 9.3 µM. shares compounds with m5-HT2A agonist. AID 624380. hit rate 5.3% among 2,300;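 active = mean activation above the mean of DMSO-only wells plus 3 SD, cut at about 0.5% in these data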
HTR2A ag conf: mouse HTR2A agonism confirmed; shares compounds with m5-HT2A agonist; CHO-K1 PathHunter beta-arrestin recruitment, luminescence; DMSO 0%, 30 µM serotonin 100%; activation, % at 7.6 µM; hit rate 19% among 2,300;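 active = mean activation across triplicates above the hit threshold derived in the original primary screen, cut at about 15% in these data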
* marks the source's active call; other numbers are inactive results; nt = not tested or not shown. Rows were chosen to be rich in hits. Some 1.7% of all compounds tested hit in one or more screens of this group.

SMILES	HDAC3 inhib	m5-HT2A agonist	Fh CTSL1 inh	LANA-H2A inh	MOR ag counter	HTR2A ag conf
CC(=O)N[C@@H](Cc1c[nH]c2ccccc12)C(=O)NCc1ccccc1	-1	-4	-3	1	nt	nt
Oc1c(C(c2ccccn2)N2CCCCC2)cc(Cl)c2cccnc12 (configuration not stated)	9	22*	-3	-2	-1	-18
CCc1ccccc1NC(=O)C1CCCN1S(=O)(=O)c1ccc(-c2ccc(=O)[nH]n2)s1 (configuration not stated)	7	2	2	3	nt	nt
CCCS(=O)(=O)NC(=O)C1(C)CCN1C(=O)Cc1ccc(-c2ccccc2)cc1 (configuration not stated)	nt	17*	nt	nt	0	3
CCOC(=O)c1nn(-c2ccccc2)c2nc(-c3ccc(OC)cc3)c(C#N)c(=O)n12	-7	19*	-4	-2	0.6*	8
CCOC(=O)c1c(C)[nH]c(C(=O)CN(C)CC(=O)Nc2ccccc2C(F)(F)F)c1C	3	-5	nt	-12	nt	nt
CN=C(c1ccc(C)cc1)n1c(=S)nc(-c2ccc(C)cc2)n(C)c1=S	4	15*	3	0	0	-5
CCn1c(CSc2nnc(-c3ccncc3)n2CCOC)nc2cc(C(=O)O)ccc21	6	2	2	-2	nt	nt
Cc1ccc(S(=O)(=O)N(C)C)cc1NC(=S)NCCCn1ccnc1	-1	-1	-2	-5	nt	nt
COc1ccc(CCN2CC(C(=O)NCc3ccccc3)CCC2=O)cc1 (configuration not stated)	nt	2	-1	nt	nt	nt
CC(=O)N(/N=C1\Sc2ccccc2C1=O)c1ccc(C)cc1C	2	0	7	1	nt	nt
CSc1nc2ccccc2n1Cc1cccc(F)c1	3	-2	-3	-1	nt	nt
CCOc1ccc(S(=O)(=O)N2CCC(C(=O)NC3CCCC3)CC2)cc1	15	7	-3	8	nt	nt
Cc1ccc(NC(=O)CN(C)C2CCCCC2)cc1Cl	-3	-1	nt	5	nt	nt
CCN(C(=O)CN1C(=O)/C(=C/c2ccccc2)SC1=S)C1CCS(=O)(=O)C1 (configuration not stated)	2	0	3	-4	nt	nt
COc1cccc(NC(=O)c2ccc(CN3CCN(c4ccccc4)CC3)cc2)c1	-1	33*	1	-6	0	60*
CCN(CC)S(=O)(=O)c1ccc(C(=O)/C=C/c2ccc(-c3ccc([N+](=O)[O-])cc3)o2)cc1	-6	2	-2	1	nt	nt
COc1ccc(N2C(=O)CSC2c2cccc(OC)c2OC)cc1 (configuration not stated)	3	19*	0	nt	-1	-2
CN(C)c1ccc(C(C(=O)NCc2ccccc2)N(Cc2ccco2)C(=O)c2snc(C(N)=O)c2N)cc1 (configuration not stated)	3	16*	-3	-3	-1	3
Cc1csc2c(N3CCN(C(=S)Nc4ccc(F)cc4F)CC3)ncnc12	3	34*	-4	2	-1	5
CCc1nc2c(OCC(=O)c3ccc(F)cc3)cccn2c1N(C)C(=O)C(C)C	nt	24*	nt	nt	0	-5
CC[N+](C)(CC)CC(O)COCC1COc2ccccc2O1 (configuration not stated)	6	16*	0	-5	-1	-2
COc1ccc(S(=O)(=O)N2CCOC2CNC(=O)C(=O)NCCc2ccccc2)cc1 (configuration not stated)	0	46*	-3	1	0	9
COc1ccccc1/C=C/C(=O)NCC(=O)n1nc(C)cc1C	-6	19*	-3	-3	-1	-1
COC(=O)c1ccc(/C=N/N2CCN(Cc3ccc(C)cc3C)CC2)cc1	4	18*	-1	0	0	15*
COc1ccc(-n2c(C)cc(=O)[nH]c2=O)cc1	-7	18*	2	11	0	8
Cc1ccc(-n2c(C)cc(/C=N/NC(=O)c3ccncc3)c2C)cc1	4	-3	10	6	nt	nt
